# Screening data (PubChem)
# HPGD block: blocks human HPGD enzyme activity | P15428 | purified HPGD, NADH fluorescence kinetic, PGE2 substrate | Potency, µM, without a hit: at the highest dose activity change, negative = inhibition, most hits filed as inhibitors | 4.3% of 150,000 active | AID 894; active = well fitted inhibition curve with a large enough effect, not every such curve was filed as active; inconclusive = small, poorly fitted or top-dose-only effect, or another doubt; inactive = no such curve, though single readings can be large or run the other way; note: % is set by controls: 0 for no effect and ±100 for the full control effect
# Target sequence (P15428 whole entry, looked up): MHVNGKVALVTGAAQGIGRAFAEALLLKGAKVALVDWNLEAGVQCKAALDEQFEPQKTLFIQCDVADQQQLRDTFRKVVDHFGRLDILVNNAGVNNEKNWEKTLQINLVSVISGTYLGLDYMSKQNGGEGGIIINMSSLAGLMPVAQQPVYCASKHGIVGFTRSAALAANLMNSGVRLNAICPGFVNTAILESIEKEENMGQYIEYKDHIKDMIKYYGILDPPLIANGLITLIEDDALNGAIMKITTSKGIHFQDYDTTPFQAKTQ
#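 NADH formation kinetics: reaction with 30 uM PGE2 and 1 mM NAD+ (final), 20 nM enzyme, Tris-HCl pH 8 with Tween 20, after 15 min compound preincubation at room temperature. Fluorescence change, last versus first of five reads.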
# ALDH1A1 block: blocks purified human ALDH1A1 activity. Purified ALDH1A1, NADH fluorescence, propionaldehyde substrate. P00352. 7.3% of 220,000 active. Potency, µM (series often up to 75.3 µM), for inactives: top-dose activity, negative = inhibition, hits mostly inhibitors; active = well fitted inhibition curve with a large enough effect, not every such curve was filed as active; inconclusive = small, poorly fitted or top-dose-only effect, or another doubt; inactive = no such curve, though single readings can be large or run the other way;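 note: plate controls were no enzyme wells and a reference inhibitor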
# HttQ103 aggreg: mutant huntingtin aggregation inhibition; PC12 HttQ103-GFP aggregates, Acumen cytometry, 40 h; Potency, µM (series often up to 46.1 µM), for inactives: at the top dose activity change, negative = inhibition, hits mostly inhibitors; 1.1% of 220,000 active; AID 1688; note: % is set by controls: 0 for no effect and ±100 for the full control effect; nearly all actives have a fitted effect of over 60% in size
#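 Using laser scanning cytometry, GFP-positive aggregates were counted after lysis of PC12 cells induced with 100 nM tebufenozide to express HTT exon 1 Q103–GFP. Compounds were tested in titration.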
# LMNA splice mod: LMNA splicing modulation; HeLa LMNA splicing GFP/RFP minigene ratio, 48 h; Potency, µM (highest dose often 46.1 µM), inactives show at the highest dose ratio change, negative = inhibition, most hits filed as inhibitors; 0.01% of 200,000 active; AID 1487; active = well fitted inhibition curve with a large enough effect in the signal ratio, with a control signal flat, not every such curve was filed as active; inconclusive = small, poorly fitted or top-dose-only effect, or effect the other way, or a change in a side signal; the % refers to the signal ratio; note: % is set by controls: 0 for no effect and ±100 for the full control effect
#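 Read-out is the ratio of GFP to DsRed2 object intensity, acquired by 488 nm laser-scanning cytometry on HeLa lamin A-EGFP minigene reporter cells. Compound incubation 48 hrs at 37 °C in Opti-MEM with 2% FBS; DMSO 0.5% final.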
# Luc counter: blocks Kinase-Glo luciferase, a counter-screen artifact | Potency, µM (titrated, usually from 38.3 µM), for inactives: top-dose activity change, negative = inhibition, hits mostly inhibitors | Kinase-Glo luciferase, ATP luminescence, 8 min | 0.28% of 200,000 active; note: % is set by controls: 0 for no effect and ±100 for the full control effect; nearly all actives have a fitted effect of over 60% in size
#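 Compounds were added to a substrate mix at pH 7.2 (50 mM imidazole, 10 uM ATP, within the enzyme's linear range), followed by Kinase-Glo detection reagent; luminescence was measured after 8 minutes at ambient temperature.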
# HTT cytoprotect: cytoprotection in Huntington HTT-Q103 PC12 cell model. PC12 HTT-Q103 induced, cytoprotection, ATP luminescence, 40 h. Potency, µM (highest dose often 56.4 µM), inactives show cytoprotection (ATP increase), most hits filed as activators. AID 1471. 0.14% of 230,000 active; note: % of control where 0% means no effect; nearly all actives have a fitted effect of over 45% in size
#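 Cells were plated at 1500 per well in phenol red-free DMEM with 5% equine and 5% calf serum. Tebufenozide (100 nM final) and compounds were added, then ATPlite reagent, and luminescence was read.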
# The depositor's hits bear a star; ? = inconclusive; / = not tested or not shown; [ ] = remark or other dose. This is a sample that favours compounds with a hit; in the whole collection about 9% have one here. Unless noted, calls come from the whole dose curve; as a rule, active = well fitted curve in the direction sought with a large enough effect; inconclusive = small, poorly fitted or top-dose-only effect, or another doubt; inactive = no such curve, though single readings can be large; an effect the other way counts as inactive or inconclusive. Potency is the fitted concentration of half-maximal effect.
SMILES,HPGD block,ALDH1A1 block,HttQ103 aggreg,LMNA splice mod,Luc counter,HTT cytoprotect
Cc1nnc(SCC(=O)Nc2cccc(S(=O)(=O)N(C)c3ccccc3)c2)s1,0.022µM*,-2%,-8%,?,6%,21%[10 µM]
CCCc1ccc(Oc2cn[nH]c2-c2ccc(O)c(C)c2O)cc1,18µM*,5%,?,?,-2%,14%[10 µM]
C=CCOc1ccccc1CNc1ccc2c(c1)OCCO2,/,?,14µM*,/,-15%,-168%
Cc1ccc(C(=O)NC(=S)Nc2ccc(S(=O)(=O)N(C)c3ccccc3)cc2)cc1,-7%,11µM*,-5%,6%,-5%,-15%
Cc1ccc(C2N(c3ccc(Cl)c(Cl)c3)C(=O)C3CCCN32)o1 (configuration not stated),-4%,?,-2%,10%,-2%,-4%
O=C(CCCN1C(=O)c2ccccc2C1=O)Nc1ccc(S(=O)(=O)N2CCCCC2)cc1,-4%,?,?,6%,-1%,-11%
CCOC(=O)C1=C(C)Nc2ccccc2N=C1NC(=O)C(c1ccccc1)c1ccccc1,/,0.14µM*,1%,/,-2%,1%[10 µM]
CCn1c2ccccc2c2cc(C3C(C#N)=C(N)Oc4n[nH]c(COC)c43)ccc21 (configuration not stated),?,1.8µM*,19%,?,2%,-36%
CCCc1nnc(SCc2ccc(C(=O)OC)o2)n1N,-15%,3%,2%,-3%,0%,?
O=C(CN1CCN(c2ccc(O)cc2)CC1)Nc1cc([N+](=O)[O-])ccc1Cl,-8%,11µM*,4%,-23%,1%,1%[10 µM]
Cc1c(Cl)cccc1NC(=O)c1cc(-c2ccccc2O)n[nH]1,13µM*,11%,18%[9.22 µM],?,0%,-31%
CC(=O)c1cc(C(=O)Nc2ccc(C(=O)O)cc2)oc1C,-11%,4%,11%,-5%,-3%,17%
CN(C)c1ccc(C=C(c2nnnn2-c2ccccc2)c2nnnn2-c2ccccc2)cc1,-3%,?,-9%,-12%,1%,-19%[10 µM]
CCC(c1nnc(SCC(=O)NCCc2ccc(Cl)cc2Cl)o1)N(C)C (configuration not stated),14µM*,16µM*,3%,5%,-4%,-9%[10 µM]
COCCCNc1oc(COc2ccc(Cl)cc2Cl)nc1C#N,28µM*,0%,15%,0%,0%,-29%
O=C1N/C(=N\N=C\c2ccco2)SC1Cc1ccccc1[N+](=O)[O-] (configuration not stated),/,/,3%[9.22 µM],/,/,-16%[10 µM]
COc1ccccc1CNC(=O)C(C)NS(=O)(=O)c1ccc(Br)cc1 (configuration not stated),-5%,28µM*,7%,-8%,4%,5%[1.9 µM]
COc1ccc(C2=NN(c3ccccc3)C(=O)/C2=C\c2ccc(O)c(OC)c2)cc1,/,20µM*,-12%,/,-21%,?
Cc1ccc(NC(=O)NCc2c(C)nn(C)c2C)cc1Cl,/,-3%,25%,-4%[46 µM],-1%,-58%
CNc1ncncc1-c1ccccc1C(F)(F)F,/,16%,/,-6%,/,14%
O=C(Nc1ccc(S(=O)(=O)N2CCOCC2)cc1)c1ccc2c(c1)S(=O)(=O)c1ccccc1C2=O,/,13%,4%,3%[46 µM],0%,1%[10 µM]
CN(C)c1ccc(SC#N)cc1,/,13µM*,-2%[9.22 µM],/,/,12%[10 µM]
COc1ccc2c(=O)c3c(=O)n(Cc4ccco4)c(-c4ccccc4)nc3oc2c1,-19%,22µM*,10%,4%,-1%,-15%
Cc1ccnc2nc(C(=O)OCC(=O)N3CCc4ccccc43)nn12,/,-13%,-8%,20%[46 µM],-2%,8%[10 µM]
O=C(c1cnc(-c2ccc(Cl)cc2)s1)c1ccc(Cl)cc1Cl,35µM*,-5%,-6%,2%,1%,-5%
SMILES,HPGD block,ALDH1A1 block,HttQ103 aggreg,LMNA splice mod,Luc counter,HTT cytoprotect
Cc1c(C(=O)Nc2ccc(-c3nnc4n3CCCCC4)cc2)oc2c1ccc1ccccc12,?,-12%,9%,?,0%,-20%[10 µM]
CC1CC1C(=O)Nc1ccc(-c2ccccc2)cc1 (configuration not stated),?,8%,1%,-25%,1%,1%[10 µM]
COc1ccc(NC(=O)/C=C/c2ccc(Br)o2)cn1,/,22µM*,5%,/,/,-7%
C/C(Cc1ccccc1)=N\NC(=O)C1CCCCC1,-4%,-3%,-6%,1%,-3%,/
CCc1nc(N[C@@H](CC(C)C)C(=O)O)c2oc3ccccc3c2n1,-9%,0.89µM*,6%,7%[0.0737 µM],-1%,3%
CCCN1C(=O)/C(=c2\sc3nc(=O)c(Cc4ccc(C)cc4)nn3c2=O)c2ccccc21,/,6.3µM*,16%,?,1%,-17%
CCOC(=O)c1c(NC(=O)CSc2c[nH]c3ccccc23)sc2c1CCC2,-13%,?,-4%,?,1%,/
O=C(CCc1ccc(CCC(=O)c2cccs2)s1)c1cccs1,?,-12%,?,?,0%,-23%
Cc1ccc(Sc2cc(NCCCO)c([N+](=O)[O-])c3nonc23)cc1,/,/,7%[9.22 µM],/,/,-12%[10 µM]
O=C1OC(/C(=C\Nc2ccc(F)cc2F)[N+](=O)[O-])c2ccccc21 (configuration not stated),/,?,?,/,0%,-45%
Cc1[nH]c2ccccc2c1/C=N/n1cnnc1,-13%,10%,-6%,3%,-1%,-14%[10 µM]
COc1ccc2cc3c(N)nn(C(=O)C4CCC(C(C)(C)C)CC4)c3nc2c1 (configuration not stated),?,?,10µM*,?,0%,/
COc1ccccc1C(=O)NC(C)c1ccccc1 (configuration not stated),?,?,7%[9.22 µM],-5%,3%,19%
Cc1ccc(NC(=O)c2ccccc2NC(=O)CCC(=O)O)cc1,-13%,-1%,10%,?,0%,-10%[10 µM]
O=C(O)C1CC=CCC1C(=O)N1CC=C(c2ccccc2)CC1 (configuration not stated),/,?,0%,-3%[46 µM],6%,-8%
COc1ccc(C(=O)NC(=O)Nc2cc(C)ccn2)cc1,/,13µM*,?,-7%,/,-100%[10 µM]
O=S(=O)(c1cccs1)N1CCN(S(=O)(=O)c2cccs2)CC1,/,5%,-8%[9.22 µM],?,2%,-16%[10 µM]
CC1=C(C(=O)OC(C)C)C(c2cccc(F)c2)N2C(=O)C(C)SC2=N1 (configuration not stated),-3%,?,23%,-11%,0%,9%[10 µM]
Cc1nnc(SCC(=O)N2CCN(C(=O)c3ccco3)CC2)n1-c1ccccc1,/,28µM*,9%,/,-3%,-21%[10 µM]
CCCCC(=O)NC(NC(=S)N1CCOCC1)C(Cl)(Cl)Cl (configuration not stated),-14%,11µM*,19%,2%,-4%,-6%
